# Data from PubChem BioAssay.
# Calls of active or inactive are those of the source.
# Key:
# [1] = small molecules captured by biotinylated probe aFSTL3 – biochemical, small-molecule microarray, fluorescence 635/667, stem cell growth factor project, primary screen (AID 1064); details: higher = more signal;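 also: measures binding of the biotinylated anti-FSTL3 antibody to printed compounds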
# [2] = binders from COS7 lysate, DM2A8 probe, primary screen, torsin A project, cell lysate, small-molecule microarray, fluorescence 635/667 (AID 1065); details: higher = more signal, COS7 lysate expressing mutant human TOR1A
# [3] = small molecules captured by biotinylated probe aFGF2 – biochemical, small-molecule microarray, fluorescence 635/667, stem cell growth factor project, primary screen (AID 1067); details: higher = more signal;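 also: measures binding of biotinylated aFGF2 protein to printed compounds on slides; z-score merges feature fluorescence and signal-to-noise across triplicate slides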
# [4] = small molecules captured by biotinylated probe aFGF10 – biochemical, small-molecule microarray, fluorescence 635/667, stem cell growth factor project, primary screen (AID 1071); details: higher = more signal;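 also: score merges 667 nm spot intensity and signal to noise from triplicate slides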
# [5] = target: Neurogenic locus notch homolog protein 2 (Homo sapiens) (UniProt Q04721); test: small molecules binding Notch2 protein – biochemical, small-molecule microarray, 635 nm fluorescence, stem cell growth factors, primary screen (AID 1073); details: higher = more signal
# Sequence of Neurogenic locus notch homolog protein 2 (Homo sapiens) (Q04721 whole entry, looked up, canonical isoform): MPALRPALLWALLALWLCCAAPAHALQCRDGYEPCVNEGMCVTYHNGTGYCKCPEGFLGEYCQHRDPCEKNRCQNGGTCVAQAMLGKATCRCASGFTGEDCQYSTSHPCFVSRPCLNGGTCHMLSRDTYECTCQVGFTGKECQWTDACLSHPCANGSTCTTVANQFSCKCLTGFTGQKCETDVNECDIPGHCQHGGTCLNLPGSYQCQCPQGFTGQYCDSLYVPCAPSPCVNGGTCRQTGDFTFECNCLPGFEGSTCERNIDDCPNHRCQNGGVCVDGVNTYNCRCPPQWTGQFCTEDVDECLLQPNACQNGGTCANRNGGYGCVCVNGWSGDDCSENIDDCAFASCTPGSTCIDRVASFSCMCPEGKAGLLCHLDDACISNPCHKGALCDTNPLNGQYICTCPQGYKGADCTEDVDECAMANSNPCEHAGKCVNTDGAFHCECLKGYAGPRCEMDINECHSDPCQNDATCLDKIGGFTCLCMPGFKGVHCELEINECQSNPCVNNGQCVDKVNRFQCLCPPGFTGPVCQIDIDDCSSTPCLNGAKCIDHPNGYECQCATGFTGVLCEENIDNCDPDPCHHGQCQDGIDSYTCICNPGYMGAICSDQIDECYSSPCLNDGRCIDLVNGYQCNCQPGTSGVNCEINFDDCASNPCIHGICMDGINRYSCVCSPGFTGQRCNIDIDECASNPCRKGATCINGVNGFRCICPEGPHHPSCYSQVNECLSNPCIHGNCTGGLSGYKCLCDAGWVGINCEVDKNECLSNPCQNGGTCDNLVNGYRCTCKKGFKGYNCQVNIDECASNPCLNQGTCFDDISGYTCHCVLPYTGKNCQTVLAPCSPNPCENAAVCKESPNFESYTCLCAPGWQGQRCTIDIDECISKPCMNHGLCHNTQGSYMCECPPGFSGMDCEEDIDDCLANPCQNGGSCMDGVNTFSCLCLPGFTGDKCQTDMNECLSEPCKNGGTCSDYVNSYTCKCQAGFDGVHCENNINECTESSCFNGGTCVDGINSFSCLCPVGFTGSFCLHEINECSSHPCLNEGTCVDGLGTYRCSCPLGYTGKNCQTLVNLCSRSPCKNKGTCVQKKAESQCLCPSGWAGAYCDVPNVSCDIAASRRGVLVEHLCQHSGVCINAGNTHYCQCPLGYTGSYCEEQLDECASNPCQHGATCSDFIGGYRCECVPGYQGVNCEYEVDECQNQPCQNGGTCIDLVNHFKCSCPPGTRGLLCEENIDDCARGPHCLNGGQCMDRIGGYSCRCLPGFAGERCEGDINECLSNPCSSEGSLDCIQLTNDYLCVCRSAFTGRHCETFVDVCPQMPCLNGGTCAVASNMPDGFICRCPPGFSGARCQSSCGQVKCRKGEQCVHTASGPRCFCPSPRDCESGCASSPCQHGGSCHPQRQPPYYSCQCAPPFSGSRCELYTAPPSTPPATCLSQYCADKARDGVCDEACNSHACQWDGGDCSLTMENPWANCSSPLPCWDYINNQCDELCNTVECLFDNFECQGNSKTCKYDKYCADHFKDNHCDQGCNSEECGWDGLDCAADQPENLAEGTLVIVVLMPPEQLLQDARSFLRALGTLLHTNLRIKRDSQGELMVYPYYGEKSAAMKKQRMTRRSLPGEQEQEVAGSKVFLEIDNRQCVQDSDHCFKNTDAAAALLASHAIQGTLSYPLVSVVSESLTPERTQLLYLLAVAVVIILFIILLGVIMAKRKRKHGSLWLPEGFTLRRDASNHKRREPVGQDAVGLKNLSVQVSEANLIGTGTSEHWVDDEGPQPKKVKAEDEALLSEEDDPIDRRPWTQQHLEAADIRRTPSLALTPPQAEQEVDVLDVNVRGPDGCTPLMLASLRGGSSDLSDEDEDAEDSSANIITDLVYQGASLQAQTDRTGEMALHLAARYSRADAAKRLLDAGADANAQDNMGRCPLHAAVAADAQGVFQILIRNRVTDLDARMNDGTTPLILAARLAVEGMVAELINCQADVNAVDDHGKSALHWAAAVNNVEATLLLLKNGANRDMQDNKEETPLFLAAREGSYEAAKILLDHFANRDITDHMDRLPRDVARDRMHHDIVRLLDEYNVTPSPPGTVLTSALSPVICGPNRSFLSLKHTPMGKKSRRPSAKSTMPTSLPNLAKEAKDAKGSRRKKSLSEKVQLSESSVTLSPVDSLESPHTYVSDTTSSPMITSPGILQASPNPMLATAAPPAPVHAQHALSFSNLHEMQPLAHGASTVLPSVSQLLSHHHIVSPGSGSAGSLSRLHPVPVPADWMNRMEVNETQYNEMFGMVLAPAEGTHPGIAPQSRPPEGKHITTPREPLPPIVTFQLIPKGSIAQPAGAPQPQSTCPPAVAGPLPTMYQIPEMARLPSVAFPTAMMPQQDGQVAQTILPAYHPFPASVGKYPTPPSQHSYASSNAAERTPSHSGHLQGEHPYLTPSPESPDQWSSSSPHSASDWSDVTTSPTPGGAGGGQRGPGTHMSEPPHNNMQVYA
# [6] = target: Pro-neuregulin-1, membrane-bound isoform (Homo sapiens) (UniProt Q02297); test: small molecules binding neuregulin-1 protein – biochemical, small-molecule microarray, fluorescence 635/667, psychiatric disease protein project, primary screen (AID 1075); details: NRG1 binding, 635 nm fluorescence, higher = more signal;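 also: score combines 667 nm spot fluorescence with signal to noise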
# Sequence of Pro-neuregulin-1, membrane-bound isoform (Homo sapiens) (Q02297 whole entry, looked up, the tested form may be a part, canonical isoform): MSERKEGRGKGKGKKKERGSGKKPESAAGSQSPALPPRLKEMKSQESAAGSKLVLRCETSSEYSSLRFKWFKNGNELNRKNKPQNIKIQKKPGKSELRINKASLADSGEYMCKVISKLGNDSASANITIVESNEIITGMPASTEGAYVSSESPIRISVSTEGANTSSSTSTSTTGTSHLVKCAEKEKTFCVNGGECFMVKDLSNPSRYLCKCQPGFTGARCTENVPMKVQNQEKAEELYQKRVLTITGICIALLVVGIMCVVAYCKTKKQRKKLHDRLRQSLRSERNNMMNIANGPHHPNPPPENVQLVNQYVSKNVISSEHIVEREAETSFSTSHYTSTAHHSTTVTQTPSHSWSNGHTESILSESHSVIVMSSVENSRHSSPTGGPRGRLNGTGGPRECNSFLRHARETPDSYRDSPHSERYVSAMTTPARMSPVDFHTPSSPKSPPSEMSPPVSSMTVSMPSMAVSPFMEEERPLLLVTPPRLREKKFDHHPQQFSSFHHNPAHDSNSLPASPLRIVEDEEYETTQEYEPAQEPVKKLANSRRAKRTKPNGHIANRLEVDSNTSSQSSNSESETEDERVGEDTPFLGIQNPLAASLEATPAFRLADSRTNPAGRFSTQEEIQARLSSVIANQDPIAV
# [7] = tested on: Neuregulin-1 EGF-like domain; test: small molecules binding NRG1 EGF domain – biochemical, small-molecule microarray, 635 nm fluorescence, primary screen (AID 1081); details: higher = more signal;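 also: binding of the protein to compounds printed on small-molecule microarray slides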
# [8] = FRG1 expression reporter modulators in myotubes – cell-based, C2C12 myotubes, firefly/Renilla luciferase, luminescence, FRG1 inhibition for FSHD, primary screen (AID 1084); details: FRG1 promoter luciferase, higher = more signal, called active from +8 up or from −8 down
# [9] = small molecules captured by biotinylated probe aFST – biochemical, small-molecule microarray, fluorescence 635/667, stem cell growth factor project, primary screen (AID 1086); details: higher = more signal;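 also: score merges 667 nm fluorescence with signal-to-noise of each printed compound spot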
# [10] = binders of probe aHhip on microarray, primary screen, stem cell growth factor project, biochemical, small-molecule microarray, fluorescence 635/667 (AID 1087); details: higher = more signal;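 also: score merges spot fluorescence at 667nm with spot signal to noise ratio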
# [11] = tested on: PRMT1 (protein arginine N-methyltransferase 1); test: small molecules binding arginine methyltransferase PRMT1 – biochemical, small-molecule microarray, 635 nm fluorescence, primary screen (AID 1088); details: higher = more signal;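 also: binding of Prmt1 protein to compounds spotted on small-molecule microarray slides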
# [12] = growth effects on S. cerevisiae YJM789 – YJM789 clinical isolate, OD600, 24 h, basal, primary screen (AID 1089); details: higher = more signal, called active from +8 up or from −8 down;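 also: growth of clinical yeast isolate S. cerevisiae YJM 789 seeded 1000 cells per well; test concentration not given here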
# [13] = S. pombe growth modifiers, basal conditions – strain 972, OD600, 24 h, no modulator, primary screen (AID 1090);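 also: basal condition with compound alone and no growth modifier present; test concentration not given here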; details: S. pombe 972 growth, higher = more signal, called active from +8 up or from −8 down
# [14] = budding yeast growth modifiers under rapamycin – strain BY4716, OD600, 96 h, primary screen (AID 1091); also: test concentration not given here; details: S. cerevisiae BY4716 + rapamycin, higher = more signal, called active from +8 up or from −8 down
# [15] = target: Torsin-1A-interacting protein 2 (Homo sapiens) (UniProt Q8NFQ8); test: small molecules binding lysate-expressed LULL1 – cell lysate, human LULL1 lysate, 635/667 nm fluorescence, primary screen (AID 1092); details: small-molecule microarray, hLULL1 lysate binding, 635 nm fluorescence; higher = more signal;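 also: probe is lysate of COS7 cells overexpressing human LULL1; score merges per-feature 667 nm fluorescence with signal-to-noise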
# Sequence of Torsin-1A-interacting protein 2 (Homo sapiens) (Q8NFQ8 whole entry, looked up): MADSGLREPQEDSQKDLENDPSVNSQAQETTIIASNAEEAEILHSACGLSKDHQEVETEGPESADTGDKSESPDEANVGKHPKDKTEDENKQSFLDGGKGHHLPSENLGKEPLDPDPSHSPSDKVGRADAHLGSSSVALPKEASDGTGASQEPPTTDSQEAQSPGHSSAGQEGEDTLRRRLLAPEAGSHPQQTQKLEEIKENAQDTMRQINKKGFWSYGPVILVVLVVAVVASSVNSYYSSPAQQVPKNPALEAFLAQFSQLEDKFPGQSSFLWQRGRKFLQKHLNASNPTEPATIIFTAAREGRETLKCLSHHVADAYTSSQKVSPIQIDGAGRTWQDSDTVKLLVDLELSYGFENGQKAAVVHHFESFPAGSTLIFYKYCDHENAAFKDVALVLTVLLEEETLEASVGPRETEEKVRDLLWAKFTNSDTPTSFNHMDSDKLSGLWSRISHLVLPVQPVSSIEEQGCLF
# [16] = optical density change of DRC41 E. coli – strain DRC41, OD650, 24 h, E. coli filamentation project, primary screen (AID 1093);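 also: MC1000 strain lacking acrAB efflux and sulA so SOS filamentation is blocked; test concentration not given here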; details: E. coli DRC41 growth, higher = more signal, called active from +8 up or from −8 down
# [17] = probe aLefty2 binding to arrayed compounds – biochemical, biotinylated probe, 635/667 nm fluorescence, primary screen (AID 1094); details: small-molecule microarray, higher = more signal;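 also: score merges spot fluorescence near 667 nm with spot signal-to-noise ratio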
# [18] = tested on: Noggin (protein binding on small-molecule microarray); test: small molecules binding Noggin protein – biochemical, 635/667 nm fluorescence, primary screen (AID 1095); details: 635 nm fluorescence, higher = more signal;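 also: score merges 667 nm feature fluorescence with signal to noise over triplicate slides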
# [19] = target: Neurogenic locus notch homolog protein 3 (Homo sapiens) (UniProt Q9UM47); test: small molecules binding NOTCH3 protein – biochemical, 635/667 nm fluorescence, primary screen (AID 1096); details: small-molecule microarray, 635 nm fluorescence, higher = more signal
# [20] = probe aEGFR binding to arrayed compounds – biochemical, biotinylated probe, 635/667 nm fluorescence, primary screen (AID 1097); details: small-molecule microarray, higher = more signal;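 also: probe is a biotinylated anti-EGFR antibody binding compounds printed on slides; score combines fluorescence near 667 nm and signal to noise of each spot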
SMILES,composite z-score [1],composite z-score [2],composite z-score [3],composite z-score [4],composite z-score [5],composite z-score [6],composite z-score [7],z-score [8],composite z-score [9],composite z-score [10],composite z-score [11],z-score [12],z-score [13],z-score [14],composite z-score [15],z-score [16],composite z-score [17],composite z-score [18],composite z-score [19],composite z-score [20]
CCCC=C(CCC)[C@@H](NS(=O)(=O)c1ccc(Cl)cc1)c1ccccc1,0.329,-0.558,0.106,-0.243,0.191,-0.223,-0.358,0.909 (inactive),-0.0037,0.0251,0.61,0.286 (inactive),0.319 (inactive),1.61 (inactive),1.1,-0.829 (inactive),-0.0916,-0.135,-0.682,-0.125
C=CC[C@@]12N=C(c3ccc(OCCCO)cc3)O[C@@H]1c1ccccc1N(Cc1ccccc1)C2=O,1.16,1.43,0.302,0.524,0.552,1.44,1.31,-3.36 (inactive),2.19,0.145,1.54,-0.965 (inactive),-1.53 (inactive),1.86 (inactive),3.14,1.12 (inactive),0.145,1.72,1.08,0.0631
C=CCNC(=O)[C@H]1[C@@H]2C(=O)O[C@@H](c3ccccc3)[C@@H](c3ccccc3)N2[C@@H](c2ccc(O)cc2)[C@]12C(=O)Nc1ccc(C#CC3=CCCCC3)cc12,-0.713,2.01,-0.0449,0.447,0.706,0.0212,1.18,-0.195 (inactive),-0.166,0.199,1.42,1.51 (inactive),0.614 (inactive),1.98 (inactive),1.54,-0.197 (inactive),0.384,1,0.758,-0.17
CC(C)C[C@@H]1NC(=O)[C@@H]2C[C@H](C(=O)NCCCC[N+](C)(C)C)[C@H](c3ccc(O)cc3)N2C1=O,-0.358,1.4,-0.116,0.639,0.113,1.54,1.32,0.53 (inactive),0.221,0.319,1.53,-0.246 (inactive),0.491 (inactive),-1.48 (inactive),1.76,0.0731 (inactive),-0.0295,1.91,1.02,0.0251
CCCCC(O)C1C=CC2C(=O)N(C)C(=O)C2N1Nc1ccccc1 (stereo not given),0.645,0.0873,-0.0778,0.435,0.762,1.76,1.25,1.63 (inactive),0.632,0.128,0.24,0.763 (inactive),0.555 (inactive),1.99 (inactive),3.13,-1.26 (inactive),-0.013,-0.649,0.51,-0.143
CC(C)(C)OC(=O)CC[C@]1(C(=O)N2CCOCC2)N=C(c2ccc(OCCCO)cc2)O[C@H]1c1ccccc1CN=[N+]=[N-],0.912,1.03,-0.0296,0.286,0.684,1.26,1.5,1.57 (inactive),0.474,0.113,1.55,-0.673 (inactive),0.306 (inactive),-0.611 (inactive),3.32,-0.798 (inactive),-0.127,1.79,0.725,-0.044
COC(=O)[C@@]1(Cc2ccc(F)cc2)[C@H]2c3cc(C(=O)N4CCCC4)n(CCO)c3C[C@H]2CN1C(=O)c1ccccc1,0.0451,-0.124,0.153,0.603,1.64,1.06,1.26,0.383 (inactive),0.537,0.628,-1.09,-0.215 (inactive),1 (inactive),-0.164 (inactive),2.88,0.208 (inactive),0.335,0.4,0.517,0.0753
COCCOC(=O)N1C(=O)[C@@]2(c3cc(C#CCCO)ccc31)[C@H](c1ccc(O)cc1)N1[C@H](c3ccccc3)[C@H](c3ccccc3)OC(=O)[C@H]1[C@@H]2C(=O)N1CCc2cc(OC)c(OC)cc2C1,0.0104,0.366,-0.0004,0.525,1.36,1.04,1.32,-0.994 (inactive),0.411,-0.271,1.52,0.47 (inactive),0.511 (inactive),1.23 (inactive),2.45,-0.617 (inactive),-0.0616,1.55,1.06,0.122
COc1ccc([Si](C)(C)[C@H]2[C@H](CCn3cc([C@H](O)c4ccccc4)nn3)O[C@@]3(C(=O)N(c4ccccc4)c4ccccc43)[C@@H]2C)cc1,-0.0662,-0.125,-0.137,0.0529,-0.0554,0.44,0.248,-0.805 (inactive),-0.0512,-0.236,1.56,1.02 (inactive),1.11 (inactive),1.88 (inactive),0.147,1.58 (inactive),-0.166,1.1,0.802,-0.187
CC(C)[Si](C#CCCCC#N)(O[C@H](c1ccccc1)c1cn([C@H](C)c2ccccc2)nn1)C(C)C,-0.207,0.268,-0.0538,0.505,0.792,0.816,0.726,-2.24 (inactive),0.612,-0.214,1.48,-0.766 (inactive),-0.415 (inactive),-3.12 (inactive),0.76,0.674 (inactive),0.064,1.08,1.1,-0.152
CCOC(=O)C1=CC[C@@H](c2ccccc2)N(S(=O)(=O)c2ccc(C)cc2)[C@H]1C#N,-0.18,-0.0196,-0.0381,0.848,1.25,0.741,1.29,1.04 (inactive),1.1,-0.191,0.811,0.0536 (inactive),-1.06 (inactive),0.281 (inactive),2.99,-0.121 (inactive),-0.0179,-0.14,0.612,0.0985
CCOC(=O)C[C@H]1[C@H](OC(=O)c2cc3ccccc3oc2=O)[C@@H](NC(=O)C2CCCCC2)c2cc(OCCCO)ccc2N1C(=O)Cc1ccc(OC)cc1,-0.0716,0.714,0.0066,0.65,0.54,0.052,0.72,0.198 (inactive),0.352,-0.201,0.466,0.248 (inactive),0.222 (inactive),-0.295 (inactive),0.727,-0.723 (inactive),0.0424,0.909,0.894,-0.0623
N#Cc1ccc(C(O)C2C=CC3C(=O)NC(=O)C3N2Nc2ccccn2)cc1 (stereo not given),-0.0872,-0.013,-0.0692,0.311,0.905,1.41,0.511,-0.0581 (inactive),0.12,0.113,0.312,-1.4 (inactive),0.811 (inactive),-0.657 (inactive),1.4,-0.195 (inactive),-0.147,-0.14,-0.124,-0.0594
O=C1O[C@@H](c2ccccc2)[C@@H](c2ccccc2)N2[C@@H](c3ccc(OCCO)cc3)[C@]3(C(=O)Nc4ccc(C#CCCO)cc43)[C@@H](C(=O)Nc3nc4ccccc4s3)[C@H]12,0.0758,0.482,-0.0316,0.444,1.03,1.14,1.07,0.28 (inactive),1.27,-0.0241,1.5,1.32 (inactive),0.415 (inactive),1.72 (inactive),3.06,2.55 (inactive),-0.0826,0.677,1.06,-0.0531
O=C1N(Cc2ccccc2)c2ccccc2[C@H]2OC(c3ccc(OCCCO)cc3)=N[C@@]12Cc1ccccc1,0.85,0.205,0.202,0.862,0.45,0.924,1.3,-1.69 (inactive),1.03,0.115,1.54,-0.915 (inactive),-0.469 (inactive),6.52 (inactive),2.58,-0.905 (inactive),-0.0058,1.54,1.1,-0.0525
O=C1C2C=CC(C(O)c3cccs3)N(Nc3ccccc3)C2C(=O)N1c1ccccc1 (stereo not given),0.629,-0.0855,-0.0459,0.0873,0.878,0.97,0.964,-1.49 (inactive),0.35,-0.0237,-0.435,0.521 (inactive),-0.175 (inactive),0.231 (inactive),3.11,0.0249 (inactive),-0.0329,-0.448,0.365,-0.0583
CCCCCN1CC=CC23O[C@@H]4C=CCOC(=O)[C@@H]4[C@H]2C(=O)N(CCCCCO)[C@@H]3C1=O (stereo not given in full),0.346,1.8,-0.113,-1.11,-1.26,-0.48,1.29,0.391 (inactive),-0.883,-0.261,0.421,-1.16 (inactive),0.249 (inactive),-1.02 (inactive),1.59,2.58 (inactive),-0.121,-0.361,0.103,-0.167
C=CCC(OC(C)=O)[C@@H]1[C@@H](N(Cc2ccc(-c3ccccc3)cc2)C(=O)c2ccc(-c3ccccc3)cc2)c2cc(OCCCO)ccc2N1C(=O)c1ccc2ccccc2n1 (stereo not given in full),0.0997,0.185,-0.0945,0.0767,-0.332,0.211,-0.359,-0.0161 (inactive),0.212,0.347,0.474,-0.755 (inactive),-0.638 (inactive),-0.0474 (inactive),0.183,0.853 (inactive),0.121,0.408,0.361,-0.0494
CCOC(=O)C[C@H]1[C@H](OC(=O)c2ccc(C(=O)c3ccccc3)cc2)[C@@H](NC(=O)c2ccc3ccccc3c2)c2cc(OCCCO)ccc2N1C(=O)c1ccc2ccccc2n1,-0.432,0.761,-0.101,0.746,0.5,0.43,0.53,0.476 (inactive),0.392,-0.151,1.26,0.216 (inactive),-0.629 (inactive),0.256 (inactive),0.962,1.79 (inactive),0.0249,0.836,1.03,0.111
